High-throughput results deposited in PubChem BioAssay by The Scripps Research Institute Molecular Screening Center.
M1 ag parental: counter-screen for M1 agonists: effect in parental CHO-K1 cells; AID 602248, 2012; activation, % at 3 µM; hit rate 0.48% among 360,000; Fluo-8 calcium fluorescence; scaled to maximal ATP response, vehicle zero; in the data active means activation above about 15%;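 further: untransfected CHO-K1 host cells lacking M1 receptor as counterscreen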
M4 PAM: human M4 muscarinic receptor positive allosteric modulators, primary screen, CHO-K1 cells, Fluo-8 calcium fluorescence; hit rate 0.4% among 360,000; activation, % at 3 µM; AID 624126, 2012; CHO-K1 hM4/Gqi5, ACh EC20; 0% = ACh EC20, 100% = maximal ACh;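 active means activation above its plate's cutoff, the mean activation of sample wells plus 3 SD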
Target sequence (P08173 whole entry, looked up): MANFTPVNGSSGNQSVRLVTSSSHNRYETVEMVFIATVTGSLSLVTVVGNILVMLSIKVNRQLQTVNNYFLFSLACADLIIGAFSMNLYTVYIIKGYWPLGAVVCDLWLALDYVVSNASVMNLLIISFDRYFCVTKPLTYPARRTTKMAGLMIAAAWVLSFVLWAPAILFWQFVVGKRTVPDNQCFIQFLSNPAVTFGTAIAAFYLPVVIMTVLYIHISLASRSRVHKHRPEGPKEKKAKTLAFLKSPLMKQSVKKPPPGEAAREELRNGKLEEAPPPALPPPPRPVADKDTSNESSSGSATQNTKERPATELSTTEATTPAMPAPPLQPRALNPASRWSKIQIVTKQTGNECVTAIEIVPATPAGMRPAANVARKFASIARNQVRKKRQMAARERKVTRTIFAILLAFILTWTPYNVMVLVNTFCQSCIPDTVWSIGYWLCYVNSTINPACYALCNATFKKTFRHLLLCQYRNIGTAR
CHO-K1 Ca antag: M1 antagonist counterscreen hit in parental CHO-K1 cells; hit rate 0.6% among 360,000; inhibition, % at 3 µM; ATP-induced calcium, Fluo-8 fluorescence;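 active means inhibition above a per-plate cutoff, the plate's mean sample inhibition plus 3 SD, cut at about 24% in these data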
M4 antag: human M4 muscarinic receptor antagonists, primary screen, CHO cells, Fluo-8 calcium fluorescence; CHO-hM4 cells, ACh EC80; hit rate 0.73% among 360,000; inhibition, % at 3 µM; AID 624125, 2012;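 active means inhibition above its plate's cutoff, the mean inhibition of sample wells plus 3 SD, cut at about 27% in these data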
CHO-K1 Ca PAM: nonselective calcium activators in parental CHO-K1 cells, primary screen, counter-screen for M1 PAM project, cell-based, Fluo-8 calcium fluorescence, full deck, 1536-well; hit rate 0.02% among 360,000; ATP EC20; 0% at ATP EC20, 100% at ATP max; AID 602247, 2012; activation, % at 3 µM;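 active means activation above the run cutoff, the mean activation of all test compounds plus 3 SD, cut at about 40% in these data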;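 further: peak over basal fluorescence ratio in a 140 s read after ATP addition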
M4 ag: human M4 muscarinic receptor agonists, primary screen, CHO-K1 cells, Fluo-8 calcium fluorescence | Muscarinic acetylcholine receptor M4 (Homo sapiens), P08173 | CHO-K1 hM4/Gqi5; vehicle 0%, full acetylcholine response 100% | activation, % at 3 µM | hit rate 0.14% among 360,000 | AID 624127, 2012;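 active means activation above the run mean over all test wells plus 3 SD, cut at about 32% in these data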;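 further: peak over basal fluorescence ratio per well then scaled between controls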
Large screens that a line does not name were inactive. Shown are actives, neighbours in structure and some others; about 2% of the full set was active somewhere.

CN(C(=O)COC(=O)CNC(=O)c1ccccc1F)C1CCCCC1	M4 PAM 23
CCC(C(=O)Nc1ccc(S(=O)(=O)Nc2ncccn2)cc1)c1ccccc1 (stereo not drawn)	none
CCc1nnc(NC(=O)CSc2nnc3nc(C)cc(C)n23)s1	M4 PAM 18.4
COc1ccccc1CCNC(=O)c1ccc(C)o1	none
Cc1c(NC(=O)c2cccs2)cccc1-c1nc2ccccc2s1	M4 antag 30.9
COc1ccc(S(=O)(=O)N2CCCC2)cc1NC(=O)c1ccccc1F	none
Cc1cc(NC(=O)CSc2nnc(COc3cccc(C)c3C)n2Cc2ccco2)no1	M4 PAM 29
CC1CN(S(=O)(=O)c2cccc3nsnc23)CC(C)O1 (stereo not drawn)	M4 antag 27
CC1CCCCN1S(=O)(=O)c1ccc([N+](=O)[O-])cc1 (stereo not drawn)	M4 antag 29
CC[N+](C)(CC)CCOC(=O)C(O)(c1ccccc1)C1CCCCC1 (stereo not drawn)	M4 antag 99
O=C(CN1CCCCC1)N1CCCc2ccccc21	none
COc1ccc(N2CCN(C(=O)COC(=O)/C=C/c3ccc(OC(F)F)cc3)CC2)cc1	M4 PAM 23
c1ccc(-c2ccc(CN3CCN(c4ncccn4)CC3)cc2)cc1	CHO-K1 Ca antag 25
O=C(C1COc2ccccc2O1)N1CCN(c2ccccc2)CC1 (stereo not drawn)	CHO-K1 Ca antag 53
COc1cc(OC)c(-c2nc3ccccc3s2)cc1OC	none
OCC1(CCc2ccccc2)CCN(C/C=C/c2ccccc2)CC1	M1 ag parental 21.2
COc1cccc2cc(C(=O)C3=C(O)C(=O)N(CCN4CCOCC4)C3c3ccc(Cl)cc3)oc12 (stereo not drawn)	none
O=S1(=O)NC(=NC2CCCCCC2)c2ccccc21	none
COc1nc(NCc2ccco2)nc(N2CCC(C)CC2)n1	none
CCCC(=O)N/N=C1\CS(=O)(=O)N(C)c2ccsc21	M4 antag 51.0
O=C(Cc1ccc(Br)cc1)Nc1ncc([N+](=O)[O-])s1	M1 ag parental 16, CHO-K1 Ca antag 24
CCOC(=O)C1=CCN(S(=O)(=O)c2cccc(Cl)c2)C1c1cccc(C)c1 (stereo not drawn)	none
c1ccc(-c2csc3ncnc(NCC4COc5ccccc5O4)c23)cc1 (stereo not drawn)	M4 antag 38
C[C@]12CCC(=O)C=C1[C@H](O)C[C@@H]1[C@@H]2[C@@H](O)C[C@@]2(C)[C@H]1CC[C@]2(O)C(=O)CO	CHO-K1 Ca antag 33
COc1ccc(CCNC(=O)c2ccc(CS(=O)(=O)c3ccc(Cl)cc3)o2)cc1OC	M1 ag parental 17
Cc1ccc(Nc2nc(N)nc(N)c2N=O)cc1Cl	M1 ag parental 36.4
O=C(NCCCn1ccnc1)C(=O)NCC(c1ccco1)N1CCN(c2ccccc2)CC1 (stereo not drawn)	M4 antag 33
N#Cc1nc(-c2cccs2)oc1N1CCN(Cc2ccccc2)CC1	M4 antag 84.6
COC(=O)N/N=C/c1cccs1	none
COc1ccc(-c2nnn(CC(=O)N3CCN(c4ccc(F)cc4)CC3)n2)cc1	none
CCN1C(=O)CSc2ccc(C(=O)NCc3ccc(OC)cc3)cc21	none
CCCC1(C(=O)OCC)NC(c2cc(OC)c(OC)c(OC)c2)C2C(=O)N(CC)C(=O)C21 (stereo not drawn)	M4 PAM 35
CCCCCN(C(=O)NC(=O)Nn1cnnc1)S(C)(=O)=O	none
C=CCn1c(C(O)c2ccccc2)nc2ccccc21 (stereo not drawn)	none
CCCc1c(Cc2cccc(F)c2)ncn1Cc1cccc(-c2ccccc2)c1	none (no result: M1 ag parental, CHO-K1 Ca antag, CHO-K1 Ca PAM)
CCN1CCN(CCCNC(=O)c2ccc3c(=O)n(CCc4ccccc4)c(=O)[nH]c3c2)CC1	none
O=C(O)C1CCN(C(=O)c2ccccc2C(=O)N2CCC(C(=O)O)CC2)CC1	none
CCCc1cc(=O)oc2cc(OC(C)C(=O)NCC3CCC(C(=O)O)CC3)c(Cl)cc12 (stereo not drawn)	none
O=C(Cn1nnc2ccccc2c1=O)NCC1CCC(C(=O)O)CC1 (stereo not drawn)	M1 ag parental 18.2
CCOc1cc(C)c(Cl)cc1S(=O)(=O)N1CCCC1	none
COc1ccc(S(=O)(=O)NCC2CCCO2)cc1C(=O)O (stereo not drawn)	none
CCCCCCc1ccc(N2C[C@H](C)[C@@H](CC(=O)NCc3ccccc3)C2=O)cc1	none
CCN(CC)CC#CCC(O)(c1ccccc1)C1CCCC1 (stereo not drawn)	M4 antag 95
O=C(CNC(=O)c1ccccc1F)OCC(=O)N1CCCCC1	none
COCCNC(=O)C1(C)CCCN(C(=O)Cc2ccc3ccccc3c2)C1 (stereo not drawn)	M4 PAM 17
O=C(O)c1cccc(S(=O)(=O)Nc2cccc3ccccc23)c1	none
COc1ccc(N=Cc2ccccc2O)cc1	none
COc1cc(-c2nc3ccccc3s2)ccc1O	none
O=C(COC(=O)C1CCC1)Nc1ccc(OC(F)F)cc1	none
COc1cc(C)c(Cl)c(C)c1S(=O)(=O)NCc1cccnc1	CHO-K1 Ca antag 27
COc1cccc(-c2cnc3c(NC=O)cc(-c4ccc(N(C)C)cc4)cn23)c1	CHO-K1 Ca antag 25
Cc1cc(=O)n2nc(N3CCCC(C(=O)N4CCOCC4)C3)sc2n1 (stereo not drawn)	none
COc1ccc(C2c3[nH]c4ccccc4c3CCN2C(=O)c2ccccc2C(C)=O)c(F)c1 (stereo not drawn)	none
CN1CCc2c(sc3c2c(=O)n(-c2ccc(Cl)cc2)c2nncn32)C1	none
Clc1cccc(Oc2cnc3ccccc3n2)c1	M4 PAM 30.0
COc1ccc(F)cc1S(=O)(=O)NC1CC(C)(C)NC(C)(C)C1	CHO-K1 Ca antag 27.7
CCOC(=O)N/N=C/c1c(F)c(F)c(F)c(F)c1F	none
CCOc1ccc2[nH]c(=O)c(CN(Cc3ccccc3OC)C(=O)c3ccccc3)cc2c1	none
Nc1ccc(N2CCN(c3cccc(Cl)c3)CC2)cc1	none
COc1ccc(S(=O)(=O)N2CCN(C(=O)C3COc4ccccc4O3)CC2)cc1 (stereo not drawn)	M4 antag 32
CNc1ncc(Cc2ccccc2)s1	CHO-K1 Ca antag 24
NNC(=O)CN1C(=O)Nc2ccc(Cl)cc2C1c1ccccc1 (stereo not drawn)	M4 antag 45
Cc1cccc2sc(N(CCCN(C)C)C(=O)c3ccc4ncsc4c3)nc12	M4 PAM 33.8, M4 antag 29.8
CN(C)S(=O)(=O)c1ccc(NC(=O)c2cc(-c3cccs3)nc3ccccc23)cc1	M4 antag 34.4
